Assay outcomes as filed in PubChem BioAssay.
The list is not random: actives were taken first. Their share in the collection is about 1.7%.
GALR2 ag: GALR2 (human) receptor agonism. O43603. GALR2-expressing cells, agonist activation read-out. activation, % (no concentration beside the values). 140,000 tested, 0.48% active; in the data active means activation above about 5%, passing the limit was not always enough;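 further: 0% = vehicle buffer wells and 100% = reference agonist at full effect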
Target sequence (O43603 whole entry, looked up): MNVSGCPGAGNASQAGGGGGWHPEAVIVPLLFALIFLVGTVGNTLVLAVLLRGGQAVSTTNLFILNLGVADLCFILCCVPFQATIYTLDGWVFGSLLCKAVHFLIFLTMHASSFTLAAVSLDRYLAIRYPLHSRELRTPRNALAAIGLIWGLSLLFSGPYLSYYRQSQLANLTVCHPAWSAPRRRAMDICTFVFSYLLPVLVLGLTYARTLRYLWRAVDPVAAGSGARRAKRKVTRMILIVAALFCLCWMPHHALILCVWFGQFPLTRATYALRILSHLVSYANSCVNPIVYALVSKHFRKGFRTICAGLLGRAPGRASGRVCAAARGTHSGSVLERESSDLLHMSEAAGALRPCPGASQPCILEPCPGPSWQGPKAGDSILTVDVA
GALR2 blocker: blocks the human galanin receptor 2; GALR2-expressing cells, antagonist mode; 140,000 tested, 0.39% active; inhibition, % at 4 µM; O43603; in the data active means inhibition above about 27%;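 further: cells stimulated with galanin 1-16 at roughly its EC80; 0% = agonist challenge control and 100% = basal control without agonist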
S1P2 agonist: activates the human S1P2 receptor; O95136; S1P2-expressing cell line, agonist reporter read-out; 97,000 tested, 0.46% active; activation, % at 4.5 µM; in the data active means activation above about 16%;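 further: 0% = vehicle low control and 100% = maximal reference agonist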
MRP1 act: activates MRP-1; H69AR cells + doxorubicin, viability rescue, CellTiter-Glo; 140,000 tested, 0.61% active; viability increase, % at 10 µM;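 active means viability gain under doxorubicin at or above a set limit, the compound median plus 3 SD, cut at about 4.7% in these data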;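 further: MRP-1 overexpressing cells given doxorubicin 25 µM after compound pretreatment; 18-22 h compound pretreatment then 72 h with doxorubicin before readout; 0% = doxorubicin-only wells and 100% = vehicle-treated cells without doxorubicin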
MRP reversal: reverses drug resistance mediated by MRP; 85,000 tested, 0.04% active; differential viability (reversal), % at 10 µM; AID 602; H69AR cells + 2 uM doxorubicin, CellTiter-Glo, 72 h;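 active means viability drop by adding the cancer drug above about 55%, with treated viability meeting a 40% cutoff, limit read from the data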;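 further: viability without doxorubicin minus viability with 2 µM doxorubicin for each compound; larger differential means the compound sensitizes cells more to doxorubicin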
S1P2 blocker: blocks the human S1P2 receptor | O95136 | cell-based S1P2 antagonist assay, inhibition at 5 uM | AID 736 | inhibition, % at 5 µM | 97,000 tested, 0.21% active; in the data active means inhibition above about 45%;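 further: CRE beta-lactamase reporter cells expressing human S1P2 stimulated with S1P; 0% = agonist at EC80 alone and 100% = agonist plus reference antagonist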
* hit, by the source's call.

What do the screens show for `CCCSc1nnc(NC(=O)c2nc(SC)ncc2Cl)s1`?
GALR2 ag: -1.2; GALR2 blocker: -3.3; S1P2 agonist: -3.2; MRP1 act: 1.4; MRP reversal: 3.4; S1P2 blocker: 3.0

What do the screens show for `CSCCC(NC(=O)c1cccc(S(=O)(=O)N2CCOCC2)c1)C(=O)Nc1cccc(C)c1` (configuration not stated)?
GALR2 ag: -0.1; GALR2 blocker: 18.6; MRP1 act: -3.1

Results for O=C(O)c1ccc(NC(=O)c2cccc(N3C(=O)C4C5CCC(C5)C4C3=O)c2)cc1 (configuration not stated) ?
GALR2 ag: -0.7; GALR2 blocker: -7.7; MRP1 act: -1.2

What do the screens show for `COc1ccc(N(C(=O)Cn2cnc3ccccc32)C(C(=O)NC2CCCCC2)c2ccccc2)cc1` (configuration not stated)?
GALR2 ag: 0.9; GALR2 blocker: -2.6; S1P2 agonist: -4.5; MRP1 act: 12.5*; S1P2 blocker: 19.9

Results for Cc1ccc(S(=O)(=O)CCC(=O)N2CCc3ccccc32)cc1 ?
GALR2 ag: -0.8; GALR2 blocker: -6.7; S1P2 agonist: 41.5*; MRP1 act: -2.0; MRP reversal: 21.2; S1P2 blocker: -7.6

How did C=CCNc1oc(-c2ccc(OCC)cc2)nc1C#N do in these assays?
GALR2 ag: -2.4; GALR2 blocker: 11.0; S1P2 agonist: -0.8; MRP1 act: -2.2; MRP reversal: 19.9; S1P2 blocker: -5.6

What do the screens show for `O=C1C=CC(=O)N1c1ccc(OC(F)F)cc1`?
GALR2 ag: -0.1; GALR2 blocker: -0.9; MRP1 act: -1.5

How did CC(C)C(=O)N1CCN(c2ccccc2NC(=O)c2cccc(Cl)c2)CC1 do in these assays?
GALR2 ag: -1.6; GALR2 blocker: 1.6; S1P2 agonist: -0.6; MRP1 act: -2.8; MRP reversal: 78.1*; S1P2 blocker: 0.7

Results for O=C(NCc1ccccn1)c1cn(CCc2ccccc2)nn1 ?
GALR2 ag: -1.3; GALR2 blocker: -13.2; S1P2 agonist: 2.1; MRP1 act: -0.5; MRP reversal: 57.0*; S1P2 blocker: 10.7

Results for NC1=NC(=O)/C(=C/c2cn(CCC(=O)O)nc2-c2ccc(Cl)cc2)S1 ?
GALR2 ag: -0.3; GALR2 blocker: -1.3; MRP1 act: 5.5*

Results for Cc1noc2ncnc(Sc3ccccc3Cl)c12 ?
GALR2 ag: -1.7; GALR2 blocker: 10.0; S1P2 agonist: -7.8; MRP1 act: -2.8; MRP reversal: -0.5; S1P2 blocker: 55.3*

Results for COc1ccc(Cn2c(N)c(C#N)c3nc4ccccc4nc32)cc1OC ?
GALR2 ag: 2.6; GALR2 blocker: -9.3; S1P2 agonist: 21.0*; MRP1 act: -4.2; MRP reversal: 12.1; S1P2 blocker: -85.1

How did CCOc1ncccc1C(=O)OCC(=O)Nc1cc(S(=O)(=O)N2CCOCC2)ccc1C do in these assays?
GALR2 ag: 0.2; GALR2 blocker: 1.8; MRP1 act: -1.1

Results for CCOC(=O)C1=C(C)Nc2sc(C(=O)c3ccc(OC)cc3)c(N)c2C1c1ccc(C(=O)OC)cc1 (configuration not stated) ?
GALR2 ag: 5.6*; GALR2 blocker: -2.2; MRP1 act: 7.3*

What do the screens show for `Cc1ccc(NC(=O)c2ccccc2-c2ccc(C(F)(F)F)cc2)cc1S(=O)(=O)N1CCOCC1`?
GALR2 ag: -0.8; GALR2 blocker: -1.4; MRP1 act: -2.0

What do the screens show for `COc1ccc(CC(=O)Oc2cc(C)[nH]c(=O)c2[N+](=O)[O-])cc1`?
GALR2 ag: -1.4; GALR2 blocker: 4.0; MRP1 act: 0.6

How did CCCCCn1c(N)c(C#N)c2nc3ccccc3nc21 do in these assays?
GALR2 ag: 7.9*; GALR2 blocker: -8.5; S1P2 agonist: 12.5; MRP1 act: -3.5; MRP reversal: 24.1; S1P2 blocker: -12.0

Results for O=[N+]([O-])c1cccc(/C=C/c2nc3ccc([N+](=O)[O-])cc3[nH]2)c1 ?
GALR2 ag: -2.2; GALR2 blocker: 0.4; S1P2 agonist: -2.3; MRP1 act: -6.2; S1P2 blocker: 22.4

How did Cc1ccccc1N(C(=O)Cc1c[nH]c2ccccc12)C(C(=O)NC1CCCCC1)c1ccco1 (configuration not stated) do in these assays?
GALR2 ag: 6.1*; GALR2 blocker: 16.9; MRP1 act: -3.5

What do the screens show for `COC(=O)c1ccc(Cl)c(NC(=O)CN(c2ccccc2)S(=O)(=O)c2ccc(OC)cc2)c1`?
GALR2 ag: 0.3; GALR2 blocker: 1.5; MRP1 act: -2.8
